Assay [1] in a line: qHTS of pediatric cancer cell lines to identify multiple opportunities for drug repurposing: Primary screen for Rh30 cells (AID 1347107). Also: nearly all actives have a fitted effect of over 75% in size. Also: potency is read from the fitted curve at half-maximal effect. As to activity change, negative = cytotoxic: series mostly up to about 46 µM; % is scaled to controls: 0 for no effect and ±100 for the full control effect. The procedure, abridged: (§1)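 Cells (500-1,000/well) rested 5 h, then received compounds for 48 h; metabolically active cells were measured by CellTiter-Glo luminescence. Final concentrations spanned up to 46 µM (MIPE, 11-point) or 0.59 nM-46 µM (NPC, 8-point) in primary screens, 11-point in follow-ups.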

A short description of assay [2]: qHTS of pediatric cancer cell lines to identify multiple opportunities for drug repurposing: Primary screen for Rh41 cells (AID 1347108). Also: nearly all actives have a fitted effect of over 70% in size. Also: potency is read from the fitted curve at half-maximal effect.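 As to activity change, negative = cytotoxic: series mostly up to about 46 µM; luminescence drop marks cytotoxic hits.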 An outline of the steps: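 Cells plated at 500-1,000/well in growth medium, compounds added after 5 h. MIPE tested at 11 points (from 0.78 nM), NPC at 8 points (from 0.59 nM). CellTiter-Glo luminescence after 48 h; concentration-response curves from primary screen.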
A general note: Quantitative high-throughput screening tests each substance at several concentrations.

Assay [3] is described as follows: qHTS of pediatric cancer cell lines to identify multiple opportunities for drug repurposing: Confirmatory screen for NB1643 cells (AID 1347109). Also: nearly all actives have a fitted effect of over 45% in size. Also: potency is read from the fitted curve at half-maximal effect.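 As to activity change, negative = cytotoxic: plate controls were DMSO for no effect and bortezomib for full effect.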 An outline of the steps: as §1
Assay [4] in a line: qHTS of pediatric cancer cell lines to identify multiple opportunities for drug repurposing: Confirmatory screen for A673 cells (AID 1347110).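 Also: cells exposed to compound for 48 h before the viability read; nearly all actives have a fitted effect of over 65% in size.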 Also: potency is read from the fitted curve at half-maximal effect. An outline of the steps:
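Concentration-response curves came straight from titrations: 11 points (0.78 nM to 46 µM) for MIPE and several concentrations (0.59 nM to 46 µM) for NPC in primary, 11 points in follow-up. Readout: ATP luminescence at 48 h.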

Assay [5] can be described thus: qHTS of pediatric cancer cell lines to identify multiple opportunities for drug repurposing: Confirmatory screen for SK-N-MC cells (AID 1347111).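 Also: cells exposed to compound for 48 h before the readout; nearly all actives have a fitted effect of over 70% in size.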 Also: potency is read from the fitted curve at half-maximal effect.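 As to activity change, negative = cytotoxic: plate controls were DMSO for no effect and bortezomib for full effect.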 The procedure, abridged: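 Seed 500-1,000 cells/well; rest 5 h at 37 degrees C. Pin-transfer compounds, 11-point titration. Incubate 48 h. Add CellTiter-Glo, 15 min RT, read luminescence.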
The nature of assay [6]: qHTS of pediatric cancer cell lines to identify multiple opportunities for drug repurposing: Confirmatory screen for BT-12 cells (AID 1347112). Also: potency is read from the fitted curve at half-maximal effect.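 Also: viability read after 48 h of compound exposure; nearly all actives have a fitted effect of over 55% in size.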 As to activity change, negative = cytotoxic: % is scaled to controls: 0 for no effect and ±100 for the full control effect. An outline of the steps:
as §1

Assay [7] in a line: qHTS of pediatric cancer cell lines to identify multiple opportunities for drug repurposing: Confirmatory screen for LAN-5 cells (AID 1347113). Also: nearly all actives have a fitted effect of over 65% in size. The procedure, abridged:
as §1

The nature of assay [8]: qHTS of pediatric cancer cell lines to identify multiple opportunities for drug repurposing: Confirmatory screen for DAOY cells (AID 1347114). Also: nearly all actives have a fitted effect of over 65% in size. Also: potency is read from the fitted curve at half-maximal effect. As to activity change, negative = cytotoxic: % is scaled to controls: 0 for no effect and ±100 for the full control effect. The procedure, abridged:
(§2)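 Viability measured as metabolically active cells via CellTiter-Glo luminescence following 48 hours of compound exposure, 11-point dilutions in confirmatory testing. 500-1,000 cells/well plated 5 hours before dosing; controls were DMSO and 2.3 µM bortezomib.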

A short description of assay [9]: qHTS of pediatric cancer cell lines to identify multiple opportunities for drug repurposing: Confirmatory screen for NB-EBc1 cells (AID 1347115).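 Also: cells exposed to compound for 48 h before the viability read; nearly all actives have a fitted effect of over 45% in size.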 Also: potency is read from the fitted curve at half-maximal effect. As to activity change, negative = cytotoxic: % is scaled to controls: 0 for no effect and ±100 for the full control effect. An outline of the steps: as §1
A short description of assay [10]: qHTS of pediatric cancer cell lines to identify multiple opportunities for drug repurposing: Confirmatory screen for BT-37 cells (AID 1347117). Also: nearly all actives have a fitted effect of over 55% in size. Also: potency is read from the fitted curve at half-maximal effect.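 As to activity change, negative = cytotoxic: plate controls were DMSO for no effect and bortezomib for full effect.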 The procedure, abridged:
as §1

A short description of assay [11]: qHTS of pediatric cancer cell lines to identify multiple opportunities for drug repurposing: Confirmatory screen for TC32 cells (AID 1347118).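 Also: cells exposed to compound for 48 h before the read; nearly all actives have a fitted effect of over 65% in size.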 Also: potency is read from the fitted curve at half-maximal effect. The procedure, abridged: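 Measured quantity: luminescence from CellTiter-Glo, reflecting metabolically active TC32 cells following 48 h of compound. Curves came straight from multi-point titrations, with 8 or 11 points in primary and 11 in confirmatory screening.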

The nature of assay [12]: qHTS of pediatric cancer cell lines to identify multiple opportunities for drug repurposing: Confirmatory screen for MG 63 (6-TG R) cells (AID 1347119). Also: nearly all actives have a fitted effect of over 55% in size. Also: potency is read from the fitted curve at half-maximal effect. An outline of the steps: as §1
The nature of assay [13]: qHTS of pediatric cancer cell lines to identify multiple opportunities for drug repurposing: Confirmatory screen for control Hh wild type fibroblast cells (AID 1347121). Also: nearly all actives have a fitted effect of over 70% in size. Also: potency is read from the fitted curve at half-maximal effect. An outline of the steps:
as §1

Assay [14] is described as follows: qHTS of pediatric cancer cell lines to identify multiple opportunities for drug repurposing: Confirmatory screen for RD cells (AID 1347124). Also: potency is read from the fitted curve at half-maximal effect. The procedure, abridged: as §1
A short description of assay [15]: qHTS of pediatric cancer cell lines to identify multiple opportunities for drug repurposing: Confirmatory screen for Rh18 cells (AID 1347125). Also: nearly all actives have a fitted effect of over 55% in size. Also: potency is read from the fitted curve at half-maximal effect. The procedure, abridged: as §1
Assay [16] is described as follows: qHTS of pediatric cancer cell lines to identify multiple opportunities for drug repurposing: Confirmatory screen for Rh30 cells (AID 1347126). Also: nearly all actives have a fitted effect of over 55% in size. Also: potency is read from the fitted curve at half-maximal effect. The procedure, abridged: as §1
A short description of assay [17]: qHTS of pediatric cancer cell lines to identify multiple opportunities for drug repurposing: Confirmatory screen for Saos-2 cells (AID 1347127). Also: nearly all actives have a fitted effect of over 60% in size.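 As to activity change, negative = cytotoxic: plate controls were DMSO for no effect and bortezomib for full effect.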 The procedure, abridged:
as §1

A short description of assay [18]: qHTS of pediatric cancer cell lines to identify multiple opportunities for drug repurposing: Confirmatory screen for U-2 OS cells (AID 1347122). An outline of the steps: as §1
Assay [19] in a line: qHTS of pediatric cancer cell lines to identify multiple opportunities for drug repurposing: Confirmatory screen for SJ-GBM2 cells (AID 1347116). Also: nearly all actives have a fitted effect of over 60% in size. Also: potency is read from the fitted curve at half-maximal effect. An outline of the steps: as §2
Assay [20] in a line: qHTS of pediatric cancer cell lines to identify multiple opportunities for drug repurposing: Confirmatory screen for Rh41 cells (AID 1347123).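 Also: 48 h compound exposure; nearly all actives have a fitted effect of over 60% in size.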 Also: potency is read from the fitted curve at half-maximal effect. The procedure, abridged: as §1

The structures appear in SMILES notation. Inconclusive results are not listed. Values without a mark were called inactive. The source made the active and inactive calls. Calls follow the shape of the dose curve; as a rule, active = well fitted curve in the direction sought with a large enough effect; inconclusive = small, poorly fitted or top-dose-only effect, or another doubt; inactive = no such curve, though single readings can be large; an effect the other way counts as inactive or inconclusive.

Regarding `CN[C@@H]1[C@@H](O)[C@@H](O[C@@H]2[C@@H](O)[C@H](O[C@H]3O[C@H](CN)[C@@H](O)[C@H](O)[C@@H]3O)[C@@H](N)C[C@@H]2NC(=O)[C@@H](O)CN)OC[C@]1(C)O`, the Potency result in assay [1] and in assay [2] was “inactive” each time.
`CN[C@H]1[C@@H](O[C@@H]2[C@H](O[C@@H]3[C@@H](O)[C@@H](O)[C@@H](N=C(N)N)[C@@H](O)[C@@H]3N=C(N)N)O[C@H](C)[C@@]2(O)C=O)O[C@@H](CO)[C@@H](O)[C@H]1O`: the results for the activity change, negative = cytotoxic in [1] and in assay [2] were 15.1% [at 9.22 µM] and 17.1% [at 9.22 µM], respectively.
In the case of `CN1c2ccccc2C(=O)N2CCc3c([nH]c4ccccc34)C21` (stereo not given), the Potency entry in assay [1] and in assay [2] was “inactive” throughout.
Consider `Cc1cnc(-c2cc(N3CCN(C(=O)CCS(C)(=O)=O)CC3)ncc2Cl)c(C)c1`, for which the Potency result in assay [1], in assay [2], in assay [3], in [4], in assay [5] and in [6] was “inactive” throughout. The Potency entry in [7], in assay [8], in [9], in [11], in [12] and in assay [13] was “inactive” in each case. In addition, the Potency result in assay [14], in [15], in [16] and in assay [17] was “inactive” each time. In addition, in [10], the Potency is 29300 nM (active).
In the case of `CCC(=O)N1CCN(c2ccc(-n3c(=O)ccc4cnc5ccc(-c6cnc7ccccc7c6)cc5c43)cc2C(F)(F)F)CC1`, the Potency result in assay [1], in [3], in assay [4], in assay [6], in [7] and in assay [8] was “inactive” throughout. Further, the Potency result in assay [9], in [13], in assay [18], in assay [14], in assay [15] and in [16] was “inactive” in each case. Besides, the Potency was 74.3 nM (active) in assay [2], 9270 nM (active) in [5] and 8270 nM (active) in [11].
In the case of `CC1(C)OC2CC3C4CC(F)C5=CC(=O)C=CC5(C)C4C(O)CC3(C)[C@]2(C(=O)CO)O1` (stereo not given in full), the Potency result in assay [1], in assay [2], in [3], in assay [4], in assay [5] and in assay [6] was “inactive” each time. The Potency entry in assay [7], in [8], in assay [9], in [19], in [10] and in [11] was “inactive” each time. The Potency entry in assay [12], in assay [13], in [14], in [15], in assay [16] and in assay [17] was “inactive” each time.
On to `COc1nc(C)cnc1NS(=O)(=O)c1cccnc1-c1ccc(-c2nnco2)cc1`, for which the Potency result in [1] and in assay [2] was “inactive” each time.
Consider `COc1cccc(OC)c1-c1cc(C(=O)NC2(C(=O)O)C3CC4CC(C3)CC2C4)nn1-c1ccnc2cc(Cl)ccc12` (stereo not given), for which the Potency entry in assay [1] and in assay [2] was “inactive” in each case.
On to `O=c1[nH]c(=O)n([C@H]2C[C@@H](O)[C@@H](CO)O2)cc1I`, for which the Potency result in assay [1] and in assay [2] was “inactive” each time.
With `C[C@]12CCC3=C4CCC(=O)C=C4CC[C@@H]3[C@H]1CC[C@@]2(O)CC#N`, the Potency result in [1] and in assay [2] was “inactive” in each case.
Turning to `CC(NCCc1ccc(O)cc1)C(O)c1ccc(O)cc1` (stereo not given), the Potency result in assay [1] and in [2] was “inactive” throughout.
With `COc1ccc(-c2ccc3ncc4c(c3c2)n(-c2ccc(N3CCNCC3)c(C(F)(F)F)c2)c(=O)n4C)cn1`, the Potency is 1870 nM (active) in [1]; 23.5 nM (active) in assay [2]; 1040 nM (active) in [3]; 131 nM (active) in [4]; 82.7 nM (active) in assay [5]; 7370 nM (active) in [6]. Also, the Potency in [8] is 2330 nM (active); in assay [9], 928 nM (active); in assay [19], 465 nM (active); in assay [10], 208 nM (active); in assay [11], 32.9 nM (active); in [12] it was 32.9 nM (active). The Potency was 10400 nM (active) in [13]; 58.5 nM (active) in [20]; 185 nM (active) in [14]; 414 nM (active) in assay [15]; 293 nM (active) in assay [16].
As to `CN1CCc2c(n(Cc3ccc(C(=O)NO)cc3)c3ccccc23)C1`, the Potency result in [1] was “inactive”. For the same compound, the Potency in [2] is 11800 nM (active).
As for `COC(=O)[C@H](c1ccccc1Cl)N1CCc2sccc2C1`, the Potency result in [1], in assay [2], in assay [3], in [4], in assay [5] and in assay [6] was “inactive” in each case. For the same compound, the Potency entry in assay [7], in assay [8], in assay [9], in assay [19], in [10] and in [11] was “inactive” in each case. For the same compound, the Potency result in assay [12], in assay [13], in [18], in assay [20], in assay [14] and in assay [15] was “inactive” throughout. For the same compound, the Potency result in assay [16] and in assay [17] was “inactive” in each case.

These data come from PubChem BioAssay (NCATS).
